Most compounds without a hit are left out; they make up all but 4.2% or so of the library.
NALP1 yeast inh – NALP1 inflammasome inhibitors in reconstituted yeast, colorimetric, S. cerevisiae, triplicate retest | S. cerevisiae NALP1/ASC/caspase-1 growth, X-gal OD620, 72 h | inhibition, % at 10 µM | 280,000 tested, 0.61% active | AID 2071, 2009; in the data active means inhibition mostly above about 24%, no sharp cut-off; inactive means mostly below about 32%
tim10-1 inh – growth inhibitors of tim10-1 mutant yeast, primary screen, luminescence, uHTS; S. cerevisiae tim10-1 ts strain growth, BacTiter-Glo, 24 h; inhibition, % at 20 µM; 330,000 tested, 2.2% active; AID 463190, 2010;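 active means inhibition of at least 40%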;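 further: mutant grown at 25 °C; 0% = DMSO wells with yeast and 100% = wells holding no yeast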
PfHsp90 set2 – growth inhibition of PfHsp90-expressing yeast, primary screen, antimalarial PfHsp90 inhibitor project, S. cerevisiae, BacTiter-Glo luminescence, single point, set 2. BacTiter-Glo ATP, 48 h; yeast lacking PDR1 and PDR3 efflux regulators. inhibition, % at 9.4 µM. 310,000 tested, 0.32% active. AID 504621, 2011;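 active means every replicate shows inhibition above about 80%, whatever the replicate mean, limit read from the data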;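 further: 0% = DMSO neutral controls and 100% = 20 µM radicicol positive controls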
TIM10 inh – growth inhibitors of isogenic TIM10 control yeast, primary screen, counter-screen for tim10-1 yeast inhibitor project, luminescence, uHTS; 330,000 tested, 1.4% active; AID 463195, 2010; inhibition, % at 10 µM; S. cerevisiae TIM10 strain growth, BacTiter-Glo luminescence, 24 h;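 active means inhibition of 40% or more at the single tested concentration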;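 further: wild-type TIM10 isogenic control strain grown at permissive 25 °C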
tim23-1 inh – growth inhibitors of tim23-1 mutant yeast, primary screen, luminescence, uHTS | inhibition, % at 20 µM | S. cerevisiae tim23-1 growth, BacTiter-Glo luminescence, 24 h | 330,000 tested, 1.3% active;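 active means growth inhibition of the mutant yeast at or above 50%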;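 further: temperature-sensitive mutant grown at 25 °C; plate controls were DMSO-treated mutant yeast for no effect and medium wells lacking yeast for full effect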
NLRP3 yeast inh – NALP3 inflammasome inhibitors in reconstituted yeast, primary screen, luminescence, uHTS; inhibition, % at 10 µM; Yeast reconstituted NLRP3/ASC/caspase-1, beta-gal luminescence, 24 h; AID 2825, 2010; 330,000 tested, 0.39% active;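 active means inhibition of 50% or more; inactive means inhibition below 50%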;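 further: plate controls were induced DMSO wells for no effect and uninduced yeast grown without galactose for full effect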
tim10-1 conf – growth inhibitors of tim10-1 mutant yeast, confirmation, single concentration, luminescence, S. cerevisiae. AID 463213, 2010. shares compounds with tim10-1 inh. 7,400 tested, 56% active. inhibition, % at 20 µM. S. cerevisiae tim10-1 ts strain growth, BacTiter-Glo, 24 h;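 active means inhibition of yeast growth at or above a set limit in either of two repeat tests at 20 µM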;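 further: tim10-1 mutant grown at permissive 25 °C to find synthetic lethal compounds; 0% = DMSO yeast wells and 100% = medium wells without yeast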
tim10 confirm – growth inhibitors of wild-type TIM10 yeast, confirmation, counter-screen for tim10-1 synthetic lethality project, single concentration, luminescence, S. cerevisiae; 4,600 tested, 63% active; shares compounds with TIM10 inh; inhibition, % at 10 µM; S. cerevisiae tim10 strain growth, BacTiter-Glo luminescence, 24 h;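 active means inhibition of yeast growth at or above a set limit in either of two replicates at 10 µM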;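 further: this counterscreen used the strain with wild-type TIM10; 0% = yeast with DMSO and 100% = medium wells lacking yeast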
tim23-1 conf – tim23-1 mutant yeast growth inhibitors, confirmation, luminescence, single concentration. shares compounds with tim23-1 inh. S. cerevisiae tim23-1 growth, BacTiter-Glo luminescence, 24 h. inhibition, % at 20 µM. 4,400 tested, 83% active. AID 463218, 2010;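 active means inhibition above about 39% in either of two replicate wells at 20 µM, limit read from the data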;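 further: temperature-sensitive tim23-1 mutant grown at 25 °C; 0% = DMSO wells with yeast and 100% = medium wells without yeast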
* hit, by the source's call; . = no result given.

SMILES	NALP1 yeast inh	tim10-1 inh	PfHsp90 set2	TIM10 inh	tim23-1 inh	NLRP3 yeast inh	tim10-1 conf	tim10 confirm	tim23-1 conf
O=C(N/N=C/c1ccc(Br)cc1)c1ccccc1-n1cccc1	14.6	42.4*	0.8	36.7	54.1*	9.0	37.0*	.	51.1*
O=C1N/C(=C\c2ccc(O)cc2)C(=O)c2ccccc21	5.0	54.9*	.	47.8*	40.1	7.2	42.0*	35.5*	.
O=C(NCCSc1ccc(Br)cc1)c1ccc2nc[nH]c2c1	-15.5	-11.2	-1.6	-5.3	-9.1	10.0	.	.	.
Cc1ccccc1NC(=S)NCc1ccc2[nH]c3c(c2c1)CCCC3	16.5	48.5*	-30.3	47.1*	55.6*	22.5	30.2	43.4*	48.2*
CCN(CC)C(=O)COc1ccc(C=O)cc1OC	34.0	18.0	-7.8	2.9	5.0	-0.5	.	.	.
Cc1ccc(NC(=O)OCc2cccs2)cc1	32.3	-11.4	.	-12.9	10.7	24.6	.	.	.
COc1ccc(C2(SCC(N)C(=O)O)c3ccccc3-c3ccccc32)cc1 (stereo not given)	.	.	-17.4	.	.	.	.	.	.
CC(c1ccco1)N(C(=O)C12CC3CC(CC(C3)C1)C2)c1ccccn1 (stereo not given)	30.1	43.1*	21.4	46.3*	43.6	-0.5	36.0*	-23.6	.
Cc1ccc(S(=O)(=O)N2CCN(C(=O)C3COc4ccccc4O3)CC2)cc1C (stereo not given)	-3.7	21.2	.	4.8	20.2	24.1	.	.	.
CCN(CC)C(=O)c1ccc(COc2ccccc2Cl)cc1	0.5	41.8*	-16.6	20.0	6.5	22.4	29.6	.	.
COc1ccc(/C=C2\CCc3ccccc3C2=O)cc1Cn1cccn1	11.2	43.2*	.	42.0*	35.8	33.6	39.9*	12.8	.
CCCCCCC(=O)N/N=C/c1ccc(Br)cc1	23.3	50.5*	-9.1	34.3	72.6*	6.4	32.6*	.	72.9*
N#CCCN(CCC#N)C(=O)C1c2ccccc2Oc2ccccc21	5.7	3.0	-8.3	6.0	17.3	15.3	.	.	.
O=C1C2CC=CCC2C(=O)N1Cc1ccccc1Cl (stereo not given)	32.9	1.0	2.5	-26.0	3.4	-14.4	.	.	.
Cn1ccsc1=NC(=O)c1ccc([N+](=O)[O-])o1	7.0	50.1*	1.7	-82.2	57.2*	28.2	24.2	.	57.5*
O=C(Nc1cc([N+](=O)[O-])ccc1Cl)C(Sc1ccccc1)c1ccccc1 (stereo not given)	13.6	11.9	10.3	18.2	-3.4	-9.9	.	.	.
Cc1ccccc1-c1nc(CS(=O)(=O)CC(=O)NCCN2CCCC2)c(C)o1	17.7	9.8	-6.4	3.1	5.8	-15.0	.	.	.
Clc1ncnc2scc(C3COc4ccccc4O3)c12 (stereo not given)	-31.1	52.7*	6.5	29.9	51.5*	15.9	31.4	.	30.5
Cc1ccc(C(=O)CC(=O)c2ccccc2C)c(O)c1	-8.0	15.8	-0.6	8.4	48.5	-0.3	.	.	.
NC(=O)N=Nc1c2[nH]c3ccccc3nc-2c2ccccc12	-14.9	43.8*	67.9	52.5*	55.8*	42.2	44.7*	62.4*	51.9*
Cc1cccc[n+]1CCCCCCCCCC[n+]1ccccc1C	4.6	51.5*	-15.1	45.6*	49.8	14.2	70.3*	47.2*	.
